Data reported in PubChem BioAssay AID1159580 (chemical genetic matrix, 2015).
Screen size: about 5,500 compounds; about 2,000 (36%) were called active. Another 18% or so got no clear call; they are omitted. Cut-off read from the data, not from the text of the source: active = normalized growth mostly below about 0.91 (no sharp cut-off); inconclusive = no clear call, values can overlap the other calls; inactive = mostly above about 0.92. The list shows a part of the results.

Experiment: chemical genetic growth profiling, strain panel (AID 1159580);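 note: tested at 20 µM; growth read once vehicle control cultures reached saturation at 30 °C; 1 = growth at the plate median or of vehicle wells; lower values mean less growth of the strain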
Settings: growth OD
[1] = S. cerevisiae deletion strains, locus YHR030C, strain SLT2, stronger effect = lower value

Measured: normalized growth

CCCN(CCC)S(=O)(=O)c1ccc(C(=O)NCC(=O)O)cc1
inactive: S. cerevisiae deletion strains, locus YAL013W, strain DEP1, stronger effect = lower value 1.01 | S. cerevisiae deletion strains, locus YBR229C, strain ROT2, stronger effect = lower value 1 | S. cerevisiae deletion strains, locus YDL101C, strain DUN1, stronger effect = lower value 1 | S. cerevisiae deletion strains, locus YDL134C, strain PPH21, stronger effect = lower value 0.996 | S. cerevisiae deletion strains, locus YDR150W, strain NUM1, stronger effect = lower value 0.907 | S. cerevisiae deletion strains, locus YEL061C, strain CIN8, stronger effect = lower value 1.02 | S. cerevisiae deletion strains, locus YGR078C, strain PAC10, stronger effect = lower value 0.998 | [1] 1.03 | S. cerevisiae deletion strains, locus YHR087W, strain rtc3, stronger effect = lower value 1.02 | S. cerevisiae deletion strains, locus YJR043C, strain POL32, stronger effect = lower value 0.996 | S. cerevisiae deletion strains, locus YJR075W, strain HOC1, stronger effect = lower value 1.02 | S. cerevisiae deletion strains, locus YKL190W, strain CNB1, stronger effect = lower value 0.996 | S. cerevisiae deletion strains, locus YLR039C, strain RIC1, stronger effect = lower value 0.993 | S. cerevisiae deletion strains, locus YLR058C, strain SHM2 (second series), stronger effect = lower value 1.01 | S. cerevisiae deletion strains, locus YLR085C, strain ARP6, stronger effect = lower value 0.984 | S. cerevisiae deletion strains, locus YLR262C, strain YPT6, stronger effect = lower value 1.01 | S. cerevisiae deletion strains, locus YML094W, strain GIM5, stronger effect = lower value 1 | S. cerevisiae deletion strains, locus YMR219W, strain ESC1, stronger effect = lower value 1 | S. cerevisiae deletion strains, locus YMR263W, strain SAP30, stronger effect = lower value 0.989 | S. cerevisiae deletion strains, locus YNL153C, strain GIM3, stronger effect = lower value 1 | S. cerevisiae deletion strains, locus YNL298W, strain CLA4 (second series), stronger effect = lower value 1.02 | S. cerevisiae deletion strains, locus YNL322C, strain KRE1, stronger effect = lower value 1.01 | S. cerevisiae deletion strains, locus YNR030W, strain Alg12, stronger effect = lower value 1.01 | S. cerevisiae deletion strains, locus YPL055C, strain LGE1, stronger effect = lower value 1.02 | S. cerevisiae deletion strains, locus YPL241C, strain CIN2, stronger effect = lower value 1 | S. cerevisiae deletion strains, locus YPR135W, strain CTF4, stronger effect = lower value 1.01 | S. cerevisiae strains, strain wild type, stronger effect = lower value 1.01

CC1(C)N([O-])[N+](=O)C1(C)Br (configuration not stated)
inactive: S. cerevisiae deletion strains, locus YAL021C, strain ccr4, stronger effect = lower value 0.967 | S. cerevisiae deletion strains, locus YAL026C, strain drs2, stronger effect = lower value 0.99 | S. cerevisiae deletion strains, locus YAL030W, strain snc1, stronger effect = lower value 1 | S. cerevisiae deletion strains, locus YBL061C, strain skt5, stronger effect = lower value 0.981 | S. cerevisiae deletion strains, locus YBR009C, strain hhf1, stronger effect = lower value 0.995 | S. cerevisiae deletion strains, locus YBR023C, strain chs3, stronger effect = lower value 0.983 | S. cerevisiae deletion strains, locus YBR171W, strain sec66, stronger effect = lower value 0.968 | S. cerevisiae deletion strains, locus YBR231C, strain swc5, stronger effect = lower value 0.988 | S. cerevisiae deletion strains, locus YBR279W, strain paf1, stronger effect = lower value 0.995 | S. cerevisiae deletion strains, locus YCL011C, strain gbp2, stronger effect = lower value 0.965 | S. cerevisiae deletion strains, locus YCL016C, strain dcc1, stronger effect = lower value 0.99 | S. cerevisiae deletion strains, locus YCL061C, strain MRC1, stronger effect = lower value 1 | S. cerevisiae deletion strains, locus YCL069W, strain vba3, stronger effect = lower value 0.969 | S. cerevisiae deletion strains, locus YCR088W, strain abp1, stronger effect = lower value 0.967 | S. cerevisiae deletion strains, locus YDL005C, strain med2, stronger effect = lower value 0.978 | S. cerevisiae deletion strains, locus YDL040C, strain nat1, stronger effect = lower value 0.992 | S. cerevisiae deletion strains, locus YDR001C, strain nth1, stronger effect = lower value 0.987 | S. cerevisiae deletion strains, locus YDR069C, strain doa4, stronger effect = lower value 0.992 | S. cerevisiae deletion strains, locus YDR137W, strain rgp1, stronger effect = lower value 1.07 | S. cerevisiae deletion strains, locus YDR159W, strain sac3, stronger effect = lower value 0.98 | S. cerevisiae deletion strains, locus YDR195W, strain ref2 0.972 | S. cerevisiae deletion strains, locus YDR297W, strain sur2, stronger effect = lower value 0.987 | S. cerevisiae deletion strains, locus YDR334W, strain swr1, stronger effect = lower value 0.969 | S. cerevisiae deletion strains, locus YDR335W, strain msn5, stronger effect = lower value 0.968 | S. cerevisiae deletion strains, locus YDR392W, strain spt3, stronger effect = lower value 0.906 | S. cerevisiae deletion strains, locus YEL003W, strain gim4, stronger effect = lower value 0.984 | S. cerevisiae deletion strains, locus YEL037C, strain rad23, stronger effect = lower value 0.982 | S. cerevisiae deletion strains, locus YEL061C, strain CIN8 (second series), stronger effect = lower value 0.973 | S. cerevisiae deletion strains, locus YER015W, strain faa2, stronger effect = lower value 0.962 | S. cerevisiae deletion strains, locus YER016W, strain bim1, stronger effect = lower value 0.992 | S. cerevisiae deletion strains, locus YER111C, strain swi4, stronger effect = lower value 0.996 | S. cerevisiae deletion strains, locus YER155C, strain BEM2 (second series), stronger effect = lower value 0.974 | S. cerevisiae deletion strains, locus YFR010W, strain ubp6, stronger effect = lower value 0.979 | S. cerevisiae deletion strains, locus YGL167C, strain pmr1, stronger effect = lower value 0.987 | S. cerevisiae deletion strains, locus YGL173C, strain kem1, stronger effect = lower value 0.984 | S. cerevisiae deletion strains, locus YGL227W, strain vid30, stronger effect = lower value 0.982 | S. cerevisiae deletion strains, locus YGL240W, strain doc1, stronger effect = lower value 0.994 | S. cerevisiae deletion strains, locus YGL253W, strain hxk2, stronger effect = lower value 0.982 | S. cerevisiae deletion strains, locus YHR013C, strain ard1, stronger effect = lower value 0.977 | S. cerevisiae deletion strains, locus YHR027C, strain rpn1, stronger effect = lower value 0.991 | [1] 0.966 | S. cerevisiae deletion strains, locus YHR079C, strain IRE1, stronger effect = lower value 0.966 | S. cerevisiae deletion strains, locus YHR142W, strain chs7, stronger effect = lower value 0.968 | S. cerevisiae deletion strains, locus YJL092W, strain hpr5, stronger effect = lower value 0.963 | S. cerevisiae deletion strains, locus YJL095W, strain BCK1 (second series), stronger effect = lower value 0.973 | S. cerevisiae deletion strains, locus YJL095W, strain BCK1, stronger effect = lower value 0.975 | S. cerevisiae deletion strains, locus YJL115W, strain asf1, stronger effect = lower value 0.979 | S. cerevisiae deletion strains, locus YJL129C, strain trk1, stronger effect = lower value 0.976 | S. cerevisiae deletion strains, locus YJL154C, strain vps35, stronger effect = lower value 0.969 | S. cerevisiae deletion strains, locus YJL164C, strain tpk1, stronger effect = lower value 0.995 | S. cerevisiae deletion strains, locus YJL166W, strain qcr8, stronger effect = lower value 0.988 | S. cerevisiae deletion strains, locus YJL187C, strain SWE1, stronger effect = lower value 1.01 | S. cerevisiae deletion strains, locus YJR066W, strain TOR1, stronger effect = lower value 0.907 | S. cerevisiae deletion strains, locus YKL160W, strain elf1, stronger effect = lower value 0.998 | S. cerevisiae deletion strains, locus YKR026C, strain gcn3, stronger effect = lower value 0.984 | S. cerevisiae deletion strains, locus YKR091W, strain srl3, stronger effect = lower value 0.995 | S. cerevisiae deletion strains, locus YLL001W, strain dnm1, stronger effect = lower value 1 | S. cerevisiae deletion strains, locus YLL026W, stronger effect = lower value 0.986 | S. cerevisiae deletion strains, locus YLL041C, strain sdh2, stronger effect = lower value 0.99 | S. cerevisiae deletion strains, locus YLR027C, strain aat2, stronger effect = lower value 1 | S. cerevisiae deletion strains, locus YLR113W, strain HOG1, stronger effect = lower value 0.993 | S. cerevisiae deletion strains, locus YLR221C, strain rsa3, stronger effect = lower value 0.985 | S. cerevisiae deletion strains, locus YLR258W, strain gsy2, stronger effect = lower value 0.985 | S. cerevisiae deletion strains, locus YLR262C, strain YPT6 (second series), stronger effect = lower value 1.03 | S. cerevisiae deletion strains, locus YLR320W, strain mms22, stronger effect = lower value 0.985 | S. cerevisiae deletion strains, locus YLR342W, strain FKS1, stronger effect = lower value 0.978 | S. cerevisiae deletion strains, locus YLR357W, strain rsc2, stronger effect = lower value 0.999 | S. cerevisiae deletion strains, locus YLR370C, strain arc18, stronger effect = lower value 0.982 | S. cerevisiae deletion strains, locus YLR384C, strain iki3, stronger effect = lower value 0.986 | S. cerevisiae deletion strains, locus YML120C, strain ndi1, stronger effect = lower value 0.984 | S. cerevisiae deletion strains, locus YMR058W, strain fet3, stronger effect = lower value 0.994 | S. cerevisiae deletion strains, locus YMR125W, strain sto1, stronger effect = lower value 0.974 | S. cerevisiae deletion strains, locus YMR129W, stronger effect = lower value 0.992 | S. cerevisiae deletion strains, locus YMR205C, strain PFK2, stronger effect = lower value 0.998 | S. cerevisiae deletion strains, locus YMR231W, strain pep5, stronger effect = lower value 0.96 | S. cerevisiae deletion strains, locus YNL071W, strain lat1, stronger effect = lower value 0.973 | S. cerevisiae deletion strains, locus YNL183C, strain NPR1, stronger effect = lower value 0.912 | S. cerevisiae deletion strains, locus YNL209W, strain ssb2, stronger effect = lower value 0.989 | S. cerevisiae deletion strains, locus YNL248C, strain rpa49, stronger effect = lower value 0.992 | S. cerevisiae deletion strains, locus YNL322C, strain KRE1 (second series), stronger effect = lower value 0.979 | S. cerevisiae deletion strains, locus YNR049C, strain mso1, stronger effect = lower value 0.99 | S. cerevisiae deletion strains, locus YOR001W, strain rrp6, stronger effect = lower value 0.988 | S. cerevisiae deletion strains, locus YOR070C, strain gyp1, stronger effect = lower value 0.976 | S. cerevisiae deletion strains, locus YOR080W, strain dia2, stronger effect = lower value 0.985 | S. cerevisiae deletion strains, locus YOR083W, strain WHI5, stronger effect = lower value 0.994 | S. cerevisiae deletion strains, locus YOR106W, strain vam3, stronger effect = lower value 0.966 | S. cerevisiae deletion strains, locus YOR231W, strain MKK1, stronger effect = lower value 0.977 | S. cerevisiae deletion strains, locus YOR265W, strain rbl2, stronger effect = lower value 0.993 | S. cerevisiae deletion strains, locus YOR270C, strain vph1, stronger effect = lower value 1.01 | S. cerevisiae deletion strains, locus YOR290C, strain snf2, stronger effect = lower value 0.987 | S. cerevisiae deletion strains, locus YPL051W, strain arl3, stronger effect = lower value 0.985 | S. cerevisiae deletion strains, locus YPL078C, strain atp4, stronger effect = lower value 0.986 | S. cerevisiae deletion strains, locus YPL106C, strain sse1, stronger effect = lower value 0.977 | S. cerevisiae deletion strains, locus YPL240C, strain hsp82, stronger effect = lower value 0.97 | S. cerevisiae deletion strains, locus YPL256C, strain CLN2, stronger effect = lower value 0.956
